The full list was thinned out, with hits kept by preference.
ERK EGF block – blocks ERK signaling stimulated by EGF; HEK293-V1b, EGF-stimulated phospho-ERK AlphaScreen; Potency, µM (titrated, usually from 11.5 µM), without a hit: at the highest dose activity change, negative = inhibition, actives largely listed as inhibitors; 130,000 tested, 0.41% active; AID 1454; active means well fitted inhibition curve with a large enough effect;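 further: plate controls were stimulated vehicle wells for no effect and unstimulated vehicle basal for full effect; nearly all actives have a fitted effect of over 55% in size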
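Phospho-ERK1/2 measured by AlphaScreen (SureFire) after 5 min 25 nM EGF stimulation of V1b-expressing HEK293 cells preincubated 30 min at 37C with titrated compounds; data scaled to DMSO and EGF controls, Hill-fitted AC50.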
* = called active by the depositor; [ ] = dose if it differs, or a comment. Potency means the concentration at half of the fitted maximal effect.

SMILES	ERK EGF block
CCOc1ccc(NC(C)=O)cc1	-17.0%
N#CC(C#N)=C(Nc1ccccc1)c1ccccc1	-2.1%
CCOC(=O)N1CCc2c(sc(NC(=O)CN3CCOCC3)c2C(=O)Nc2ccccc2)C1	35.5µM*
COC(=O)c1ccccc1NC(=O)COC(=O)[C@H](C)NC(N)=O	1.1%[57.5 µM]
C[C@H]1CC[C@@H]2N(C1)C[C@H]1[C@@H]3C[C@H]4[C@@H](C/C(=N\O)[C@H]5C[C@@H](O)CC[C@@]54C)[C@@H]3CC[C@H]1[C@]2(C)O	-12.1%
O[C@H](CN1CCN(c2cccc(Cl)c2)CC1)C(c1ccccc1)c1ccccc1	-2.6%
C=C[C@@H]1CN2CC[C@@H]1C[C@H]2[C@H](O)c1ccnc2ccc(OC)cc12	1.9%
Cc1ccccc1-c1nc(-n2ccnc2)c2ccccc2n1	12.9%
COc1cccc([C@@H]2Oc3ccc(Br)cc3C(=O)[C@H]2OC(=O)NS(=O)(=O)c2ccc(F)cc2)c1	-9.6%
CC1=CC2C(=O)c3cccc(O)c3C(=O)C2C(O)=C1 (centres undefined)	-2.7%
CN=C(NC#N)NCCSC[C@H]1N=CN=C1C	7.1%[25.7 µM]
Oc1ccc(Nc2ncnc3scc(-c4ccccc4)c23)cc1	22.4µM*
C=C[C@@]1(C)CC(=O)[C@@]2(O)[C@@]3(C)[C@@H](O)CCC(C)(C)[C@@H]3[C@H](OC(=O)CCN(C)C)[C@H](OC(C)=O)[C@@]2(C)O1	-1.3%
NCCC[C@@H](CC(=O)N[C@@H]1CCNC[C@H]1C(=O)N[C@H](CC(=O)N[C@@H](CCC(=O)O)CC(=O)O)Cc1ccccc1)NC(=O)C[C@H](Cc1c[nH]c2ccccc12)NC(=O)[C@@H]1CNCC[C@H]1N	-7.4%
COc1cccc(-c2nc(NCCc3c[nH]c4ccc(OC)cc34)c3ccccc3n2)c1	25.1µM*
COc1cccc(-c2ccc3ncnc(NCc4cccs4)c3c2)c1	28.2µM*
Cc1cc2c(Nc3ccccc3)ncnc2s1	14.1µM*
NC(N)=NCCC[C@H](NC(=O)CC1(CC(=O)N2CCN(C3c4ccccc4NC(=O)c4ccccc43)CC2)CCCC1)C(=O)NCCn1c(=O)n(-c2ccccc2)n(-c2ccccc2)c1=O (some centres undefined)	2.5%
C=C(C)C(=O)/C=C/c1ccc(C(F)(F)F)cc1	-6.6%
Cc1[nH]n(-c2ccccc2)c(=O)c1N=O	-7.7%
C=C(C(C)=O)C(O)c1ccc(C(F)(F)F)cc1 (centres undefined)	-4.0%
CCC(=C(CC)c1ccc(O)cc1)c1ccc(O)cc1	12.1%[25.7 µM]
CCC(=O)Nc1ccc(N/C(N)=N/c2nc(C)cc(C)n2)cc1	-2.6%[57.5 µM]
CO[C@@H](CCOCc1ccccc1)C[C@H]1O[C@H](C(=O)OC(C)C)C=C[C@@H]1C	-10.6%
Cc1ccc(C(=O)OCC(=O)c2c[nH]c3ccccc23)cc1	4.6%
SMILES	ERK EGF block
C=CC(C)(O)CC1[C@@]2(C)CCCC(C)(C)C2CC[C@]1(C)O (some centres undefined)	-10.3%
CC1CCC(C(C)C)C(OC(=O)C2=C3c4ccccc4S(=O)(=O)N3CC2)C1 (centres undefined)	3.1%
COC(=O)N[C@@H](c1ccc(Br)cc1)C(C(=O)OC)C(=O)OC	-4.5%
O=S(=O)(Nc1cccc(-c2nc3cccnc3s2)c1)c1ccc2c(c1)CCCC2	-9.6%
COC(=O)[C@@H](NC(=O)O[C@@H]1C(=O)c2ccc(OC)cc2O[C@H]1c1ccc2c(c1)OCO2)C(C)C	13.1%
COc1ccc2c(c1)[nH]c1c(N3CCSCC3)ncnc12	28.2µM*
CC(C)[C@@H](CC(=O)N[C@@H]1CCNC[C@H]1C(=O)N[C@H](CC(=O)N[C@@H](CCC(=O)O)CC(=O)O)Cc1c[nH]c2ccccc12)NC(=O)C[C@H](Cc1ccccc1)NC(=O)[C@@H]1CCCC[C@H]1N	-9.5%
CCN=C1S/C(=C\c2ccc(N3CCOCC3)cc2C)C(=O)N1CC	4.7%
COC(=O)C(C(=O)OC)[C@@H](NC(=O)OCc1ccccc1)c1ccccc1	-12.9%
COc1ccc2[nH]cc(CCNc3nc(-c4ccc(C(=O)N(C)C)cc4)nc4ccccc34)c2c1	12.1%
COC(=O)N1C(C)=Cc2ccccc2C1CC(C)=O (centres undefined)	-0.6%
CN(C)CCCNc1ncnc2scc(-c3ccccc3)c12	2.9%
FC(F)(F)c1cc(NC(=S)Nc2ccc3ccccc3c2)cc(C(F)(F)F)c1	-1.3%
CN(C(=O)COC(=O)c1ccc2c(c1)OCCO2)c1ccccc1	-13.0%
COC(=O)C1=C(C)N(CC2CC2)C(=O)N[C@H]1CCc1ccccc1	-4.0%
N#Cc1c(N2CCOCC2)nsc1-c1ccc(C(F)(F)F)cc1	5.5%[57.5 µM]
CC[C@H](C)[C@@H](NC(=O)O[C@@H]1Cc2cc(Br)ccc2O[C@H]1c1cccc(OC)c1)C(=O)OC	-7.7%
CC(=O)N1CCC2(CC1)CCN(c1ccccn1)CC2	3.2%
c1ccc(-c2csc3ncnc(NCC4COc5ccccc5O4)c23)cc1 (centres undefined)	14.1µM*
COC(=O)C1(C(=O)OC)CC2=C[C@H](CC2=O)Cc2ccccc2[C@@H]1C[N+](=O)[O-]	-10.8%
N#CCCn1c(=O)c(-c2ccccc2)nc2cnc(Oc3ccccc3)nc21	4.9%
C=CCC(Nc1ccc(OC)cc1)(C(=O)OCC)c1ccccc1 (centres undefined)	-9.8%
O=C(/C=C/c1ccccc1O)c1ccc(Cl)cc1	39.8µM*
CC(C)(C)Nc1oc(-c2ccccc2)nc1-c1ccccc1F	-2.7%
c1cncc(N=c2scc(-c3cccc4ccccc34)n2CCCn2ccnc2)c1	7.1%
SMILES	ERK EGF block
COc1cccc(-n2c(SCC(=O)N3CCCCC3)nc3c([nH]c4ccccc43)c2=O)c1	-7.1%[57.5 µM]
CCCCCc1cc(=O)oc2c(C(CCN3CCCC(C)C3)c3cc(OC)c(OC)c(OC)c3)c(OC)cc(OC)c12 (centres undefined)	39.8µM*
COC(=O)c1ccccc1NC(=O)COC(=O)c1ccccc1N=Nc1ccc(N(C)C)cc1	14.1µM*
Cc1ccccc1N=C/C=C1/C=C(c2ccccc2)OC(C)(C)O1	1.0%
C1CCC(C(C[C@@H]2CCCCN2)C2CCCCC2)CC1	9.9%[25.7 µM]
CCOC(=O)C(C(=O)c1ccccc1)[C@H](CCc1ccccc1)NC(=O)OC (some centres undefined)	-7.1%
Cc1cccc(Nc2ncnc3ccc(Br)cc23)c1	1.78µM*
COc1ccc(CNc2ncnc3c2[nH]c2cc(OC)c(OC)cc23)cc1	-6.0%[57.5 µM]
C/C=C(\C)C(=O)C[Si](C)(C)c1ccccc1	-2.8%
COC(=O)/C(=C1\OC(=O)C(c2ccccc2)C1=O)c1ccccc1 (centres undefined)	10.0%
OC[C@@H](O)[C@@H](O)CCc1ccccc1	-7.7%
CC(C)Oc1ncnc2c1[nH]c1ccccc12	0.7%[57.5 µM]
C=CCOC(=O)[C@H](O)[C@@H](O)C(=O)OCC=C	-12.8%
N[C@@H]1CCN(O)C1=O	-3.0%
Cc1cn2c(=O)c3ccccc3nc2n2c(=O)c3ccccc3nc12	-4.7%
O=S(=O)(c1ccc(Cl)c(NC(=S)N/N=C/c2ccc(O)cc2)c1)N1CCOCC1	28.2µM*
COc1cccc(-c2ccc3ncnc(NCc4ccccc4OC)c3c2)c1	18.1%
COC(=O)[C@H](Cc1ccccc1)NC(=O)O[C@H]1C(=O)c2cc(OC)ccc2O[C@@H]1c1ccc(OC)c(Br)c1	7.1%
CN(C(=O)COC(=O)c1n[nH]c2ccccc12)c1ccccc1	-9.1%
O=C(O)c1ccc(COc2ccccc2/C=C2\NC(=O)N(Cc3ccccc3)C2=O)cc1	-4.2%
C=CCOC(=O)N[C@@H](CC(C)C)/C(C(=O)OC)=C(\C)NCc1ccccc1	2.5%
O=C(Nc1cccc(Br)c1)c1ccc(OC2CSC2)cc1	25.1µM*
COc1cc(/C=C2/C(=O)NN(c3cccc(C)c3)C2=O)ccc1OC(=O)c1ccco1	25.1µM*
O=C(NCC1CC1)[C@H]1C[C@@H]1[C@H](NP(=O)(c1ccccc1)c1ccccc1)c1ccccc1	5.1%
COCCN1C(=O)/C(=C/c2ccc(N3CCCC3)cc2C)SC1=S	22.4µM*
COC(=O)C/C=C/[C@@H](C)[C@H](NC(=O)OCC(Cl)(Cl)Cl)c1ccc2ccccc2c1	-6.4%
Fc1cccc(Nc2ncnc3[nH]ncc23)c1	25.1µM*
CCN(Cc1ccccc1)c1ccc(/C=N/NS(=O)(=O)c2ccc(C)c([N+](=O)[O-])c2)cc1	6.6%
CCOc1ccccc1/C=C/C(=O)c1ccc(Cl)cc1	-8.7%

Screening data as filed in PubChem.
